Out of some 69,000 compounds screened, about 8,600 (12%) showed an effect of 50% or more. For the sample, strong results were picked, then their nearest neighbours and some compounds at random.

The experiment concerns Plasmodium berghei. The experiment can be described thus: Screen against P. berghei liver stage (PbLuc), transformed with Luciferase, at 10uM. The class given is functional, HepG2. To be noted: tested at 10 uM.
For the compound `Cc1ccc(C(CNCc2c[nH]nc2C)N(C)C)cc1` (centres undefined), the INHIBITION stood at -4.33%.
Consider `O=C(O)c1ccn(-c2ccccc2NS(=O)(=O)c2cccc(Cl)c2F)n1`, for which the INHIBITION was determined as 32.9%.
For `CCN(C)c1ccc(CNC(=O)CCn2cc(C)cn2)cc1F`, the INHIBITION is 12.8%.
As to `CC(C)c1nc2n(n1)CC(Nc1ncnc3ccccc13)CC2` (centres undefined), the INHIBITION is given as 80.5%.
Take `CCS(=O)(=O)N1CCC2(CC1)CN(Cc1ccccn1)C(=O)CO2`: the INHIBITION is 35.8%.
`CCN(Cc1nonc1C)C(=O)Cn1nc(C(F)(F)F)cc1C1CC1`: the INHIBITION is recorded as 28.89%.
With `O=C(NCc1ccnc(OCC(F)(F)F)c1)NCC1CCCO1` (centres undefined), the INHIBITION was determined as -20.3%.
As to `CCC(C)(C)NC(=O)Cn1nc(C)nc1-c1ccccc1`, the INHIBITION is -31.5%.
On to `COC(=O)CCSc1nncn1-c1ccc(OC)nc1`, for which the INHIBITION amounted to 22.6%.
Take `CCc1nnc(CN(C)c2nccc(CCC(F)(F)F)n2)o1`: the INHIBITION came to 59.3%.
As to `CCc1ccc2nc(C)cc(C(=O)N3C[C@H]4CCC[C@@]4(CO)C3)c2c1`, the INHIBITION was 25.5%.
Consider `O=C(CCC1CCCO1)NCCc1ccccn1` (centres undefined), for which the INHIBITION is listed as 18.3%.
Take `Cc1ccccc1OC(C(=O)N1CCC2(CC1)CN(C)C(=O)O2)C(C)C` (centres undefined): the INHIBITION came to 41.5%.
The result for `CC(C)c1nnc2n1CCN(C(=O)c1ccnc(N(C)C)c1)C2` reads 42%.
In the case of `COCC(=O)NCc1cc(=O)n2c(n1)CN(Cc1ccncc1)CCC2`, the INHIBITION is given as 22.2%.
`CN(CC1Cc2ccccc2CN1C)c1nc(N)nc2c1CCNCC2` (centres undefined): the INHIBITION stood at 30.8%.
As to `Cn1nc2c(cc1=O)CN(Cc1nc(N)c3ccccc3n1)CC2`, the INHIBITION is 57.7%.
The result for `Cn1cc(N2CC3(CCN(Cc4nccs4)CC3)OCC2=O)cn1` reads 26.3%; that for `Cc1ccc(CC(=O)N2Cc3nccn3CC(CN(C)C)C2)cc1` (centres undefined), 10.1%.
Regarding `CN(C)Cc1cnc(CC2CCN(CCc3ccccc3)CC2)cn1`, the INHIBITION came to 9.05%.
Regarding `Clc1ccc(C2(CNC3=NCCN3)CCCC2)cc1`, the INHIBITION was 68.2%.
The same measure for `CCN1CC(C(=O)NCc2cccnc2-n2cccn2)CC1=O` (centres undefined): -10.1%; for `CCc1n[nH]c(C2CN(C(=O)c3cscn3)CCO2)n1` (centres undefined): -23.9%.
Turning to `CCn1cc(-c2cc(C(F)F)n3nc(CCC(=O)O)nc3n2)cn1`, the INHIBITION came to 33.7%.
As to `CC(=O)Nc1ccc(OCc2noc(C(=O)N3CCCCCC3)n2)cc1`, the INHIBITION came out at 64.7%.
With `CCc1ncc(C(=O)N2CC(N3CCCCC3)C2)cn1`, the INHIBITION is given as 13.9%.
For `Cn1ccnc1-c1cnn(CC(=O)Nc2ccnn2C)c1`, the INHIBITION stood at 62.4%.
With `O=C(CCS(=O)(=O)c1ccccc1)NC1CCOC2(CCOCC2)C1` (centres undefined), the INHIBITION came to 12.1%.
Consider `CCCc1nnsc1C(=O)N1CCN(CC(C)O)CC1` (centres undefined), for which the INHIBITION is recorded as 51.7%.
For the compound `O=C(c1ccc(-n2cccn2)nc1)N1CCCC(n2cccn2)C1` (centres undefined), the INHIBITION came out at 26.45%.
On to `CCC(Nc1ccc(Oc2ccc(C#N)cc2OC)cc1)C(N)=O` (centres undefined), for which the INHIBITION was determined as 73.1%.
For the compound `O=C(NC1CCCC1)N1C[C@H]2CN(c3ccccn3)C[C@@]2(C(=O)O)C1`, the INHIBITION was 6.27%.
For the compound `CNS(=O)(=O)c1ccc(CN2CCCN(CC(C)C)CC2)cc1`, the INHIBITION stood at 34.1%.
Consider `COc1cc(C)ccc1S(=O)(=O)N1CC[C@](C)(O)[C@H](C)C1`, for which the INHIBITION stood at 25.5%.
Take `CCC(NC(=O)C1CCN(S(C)(=O)=O)CC1)c1ccc(OC)c(OC)c1` (centres undefined): the INHIBITION is given as -6.53%.
On to `CCc1ccc(C2COCCN2C(=O)Nc2ccc(C#N)cc2)o1` (centres undefined), for which the INHIBITION was 65.3%.
`COc1ccc(S(=O)(=O)NCC(N)c2ccccc2)c(C)c1` (centres undefined): the INHIBITION is 24.8%.
`O=S(=O)(c1c(F)cccc1F)N1CCC(Cn2cccn2)CC1`: the INHIBITION is 36.3%.
In the case of `O=C(c1ccccc1F)N1CC2(CCNCC2)c2cc(Cl)ccc21`, the INHIBITION was -27%.
As for `Cc1cc(C)c(Cn2cncn2)cc1CN1CC[C@@H]2CC[C@H](C1)N2`, the INHIBITION stood at 19.4%.
Turning to `Cc1csc2c(N3CCC(NCCc4ccnn4C)CC3)ncnc12`, the INHIBITION worked out at 53.6%.
As for `c1cc(CN2CC[C@H]3O[C@@H](COCC4CCOCC4)CC[C@H]32)ccn1`, the INHIBITION is on record as 52%.
Turning to `CCCn1ccnc1CN1CCCC(CC)(CO)C1` (centres undefined), the INHIBITION is on record as 0.348%.
The result for `O=C(NCC(CO)Cc1ccc(Cl)cc1)c1ccncc1F` (centres undefined) reads -11.1%; that for `CCOCCCNC(=O)C1(C)CCC(=O)N1c1cc(OC)ccc1OC` (centres undefined), 28.3%.
For the compound `Fc1cccc(CN2CCC(c3noc(-c4ccncc4)n3)CC2)c1F`, the INHIBITION came out at 28.5%.
The same measure for `F[C@@H]1CN(CC2CC2)C[C@@H]1OCc1nc2ccccc2o1`: -3.5%; for `O=C(NCCC1CCN(CC(F)(F)F)CC1)C1CCOC1` (centres undefined): 26.1%.
The same measure for `CCOc1cc(C)nc(N2CCN(C(C)c3nc(C)no3)CC2)n1` (centres undefined): 18.7%; for `Cc1ncc(-c2ccnc(SCCN(C)C)n2)c(-c2ccco2)n1`: 70.8%; for `O=C(C1CCOc2ccccc2C1)N1Cc2cnn(CCO)c2C1` (centres undefined): 27.6%.
The result for `CC(Cn1ccnc1)NC(=O)NCc1cccnc1OC1CCCC1` (centres undefined) reads 17.4%; that for `Cc1onc(-c2ccncc2)c1C(=O)NC1CCCOC1` (centres undefined), 10.8%; that for `N#Cc1cc(S(N)(=O)=O)ccc1N1CCN(c2ccccc2)CC1`, -33.7%.
As to `CN(CCNC(=O)c1cnc(-c2ccccc2)nc1)S(C)(=O)=O`, the INHIBITION was 57.1%.
As for `Cc1cc(CN2CCN(C(=O)NC(C)c3ccc(C)o3)CC2)on1` (centres undefined), the INHIBITION is on record as 13.75%.
In the case of `CC(=O)N1CCCN(C(=O)NCc2cccnc2OC(C)C)CC1`, the INHIBITION is reported as -40.2%.
On to `Cc1ccc(CN(Cc2ccncc2)C2CCN(C)CC2)s1`, for which the INHIBITION came to -6.73%.
On to `COc1ccc(C)cc1-n1cnnc1C1CCOCC1`, for which the INHIBITION is 13.5%.

(Values after ChEMBL document CHEMBL4513216, “Probing the Open Global Health Chemical Diversity Library for Multistage-Active Starting Points for Next-Generation Antimalarials” (ACS Infect Dis, 2020).)
